Records with an inconclusive call do not appear. Activity calls are given as the source filed them. Rule for the calls: active = hit-call score of the fitted dose curve at least 0.9, where 1 is the maximum; inconclusive = response in the unintended direction; inactive = score below 0.9.

The record followed here is PubChem BioAssay AID2283134 (EPA ToxCast).

human Checkpoint Kinase 1 (CHK1), CHEK1 (gene 1111), sequence (O14757 whole entry, looked up): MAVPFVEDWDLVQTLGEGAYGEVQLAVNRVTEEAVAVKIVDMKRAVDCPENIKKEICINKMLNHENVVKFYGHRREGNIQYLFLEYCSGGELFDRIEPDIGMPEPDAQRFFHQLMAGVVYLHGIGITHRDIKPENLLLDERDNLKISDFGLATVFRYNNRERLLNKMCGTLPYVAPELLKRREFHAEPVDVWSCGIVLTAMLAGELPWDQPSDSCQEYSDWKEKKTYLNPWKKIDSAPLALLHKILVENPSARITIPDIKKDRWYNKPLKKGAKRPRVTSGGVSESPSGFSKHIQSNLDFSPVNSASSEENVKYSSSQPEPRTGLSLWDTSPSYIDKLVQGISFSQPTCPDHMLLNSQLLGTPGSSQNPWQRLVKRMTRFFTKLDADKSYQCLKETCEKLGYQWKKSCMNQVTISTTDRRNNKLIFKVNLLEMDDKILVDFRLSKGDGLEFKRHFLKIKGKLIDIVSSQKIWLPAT

The test addresses human Checkpoint Kinase 1 (CHK1), CHEK1 (gene 1111) (UniProt O14757). Nature of the test: NVS_ENZ_hCHK1: NovaScreen (NVS) Enzymatic Assay for human Checkpoint Kinase 1 (CHK1). Here is the method:
NVS_ENZ_hCHK1 is a biochemical, single-readout assay that uses extracted gene-proteins in a cell-free assay. Measurements were taken 1 hour after chemical dosing in a 96-well plate.NVS_ENZ_hCHK1 is one of one assay component(s) measured or calculated from the NVS_ENZ_hCHK1 assay. It is designed to make measurements of enzyme activity, a form of enzyme reporter, as detected with fluorescence intensity signals by Fluorescence and electrophoretic mobility shift technology.Data from the assay component NVS_ENZ_hCHK1 was analyzed into 1 assay endpoint. This assay endpoint, NVS_ENZ_hCHK1, was analyzed in the positive analysis fitting direction relative to DMSO as the negative control and baseline of activity. Using a type of enzyme reporter, loss-of-signal activity can be used to understand changes in the enzymatic activity as they relate to the gene CHEK1. Furthermore, this assay endpoint can be referred to as a primary readout, because this assay has produced multiple assay endpoints where this one serves a enzymatic activity function. To generalize the intended target to other relatable targets, this assay endpoint is annotated to the kinase intended target family, where the subfamily is serine/threonine kinase. […]
For the compound `N#Cc1c(Cl)c(Cl)c(Cl)c(C#N)c1Cl`, the compound was called inactive.
